From PubChem BioAssay (Tox21)
Results filed as inconclusive are left out. Activity calls are given as the source filed them. Unless noted, the call rests on the fitted dose curve; in most records, active means well fitted curve in the direction sought with a large enough effect in the repeat runs; inconclusive means weak or mixed curves; inactive means no such curve, though single readings can be large; an effect the other way counts as inactive or inconclusive.

Assays:
[1] = qHTS assay to identify small molecule antagonists of the retinoic acid receptor (RAR) signaling pathway (AID 1159552; further: nearly all actives have a fitted effect of over 50% in size; further: potency means the concentration at half of the fitted maximal effect)
How it was run: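 Retinol signaling pathway inhibitors screened in C3RL4 RARE-luciferase reporter cells seeded overnight at 37 C, then compounds added with 1 uM (final) retinol as pathway substrate. After 6 hr at 37 C, luciferase luminescence read after 30 min at room temperature.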

[2] = qHTS assay to identify small molecule agonists of the retinoic acid receptor (RAR) signaling pathway (AID 1159553); further: potency means the concentration at half of the fitted maximal effect
How it was run: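 Reporter readout comes from luciferase under RARE control in C3RL4 cells; compound exposure lasts 6 hr at 37 C in 5% CO2, and luminescence is recorded following a 30 min room-temperature incubation with reagent.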

[3] = qHTS assay to identify small molecule antagonists of the estrogen related receptor (ERR) signaling pathway from Tox21 library - cell viability counter screen (AID 1224834); further: nearly all actives have a fitted effect of over 30% in size; further: potency means the concentration at half of the fitted maximal effect
How it was run: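 After 17.5 h of compound exposure at 37 C, ERR cells are incubated with CellTiter-Fluor for 30 min and fluorescence intensity serves as the viability measure.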

[4] = target: Luciferin 4-monooxygenase (Photinus pyralis) (UniProt P08659); assay: qHTS assay to identify small molecule inhibitors of firefly luciferase (AID 1224835); further: nearly all actives have a fitted effect of over 25% in size; further: potency means the concentration at half of the fitted maximal effect; on activity change, negative = inhibition: series mostly up to about 120 µM
How it was run: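 Biochemical qHTS: compounds run as interplate titrations against purified firefly enzyme, with D-luciferin and ATP each at its KM concentration. Light output recorded by CCD imaging.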

[5] = qHTS assay to identify small molecule antagonists of the constitutive androstane receptor (CAR) signaling pathway - cell viability counter screen (AID 1224837); further: nearly all actives have a fitted effect of over 45% in size; further: potency means the concentration at half of the fitted maximal effect; on activity change, negative = cytotoxicity: series mostly up to about 92 µM
How it was run: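 Counter screen run in HepG2-CYP2B6-hCAR cells: 4 hr settle, compound titration (15 concentrations) with 50 nM CITCO, 23 hr at 37 C/5% CO2, CellTiter-Fluor fluorescence.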

[6] = qHTS assay to identify small molecule antagonists of the estrogen related receptor signaling pathway with the pleiotropic PPARgamma coactivator (PGC) from Tox21 10K library - cell viability counter screen (AID 1224840; active means well fitted cell-killing curve with a large enough effect in the repeat runs, not every such curve was filed as active; further: nearly all actives have a fitted effect of over 40% in size; further: potency means the concentration at half of the fitted maximal effect)
How it was run: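 Following seeding of 2,000 PGC/ERR cells/well and 6 hours' incubation, test compounds were delivered in DMSO. The plates then sat 17.5 hours at 37 C before a fluorogenic live-cell protease reagent (CellTiter-Fluor) was read after 30 min.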

[7] = qHTS assay to identify small molecule agonists of the estrogen related receptor signaling pathway with the pleiotropic PPARgamma coactivator (PGC) from Tox21 10K library (AID 1224842); further: nearly all actives have a fitted effect of over 15% in size; further: potency means the concentration at half of the fitted maximal effect
How it was run: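 PGC/ERR reporter cell line, 2,000 cells per well, incubated 6 h at 37 C before 23 nL compound in DMSO was added. After 18 h at 37 C, One-Glo luminescence read following 30 min at room temperature.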

[8] = target: Thyrotropin receptor (Homo sapiens) (UniProt P16473); assay: qHTS assay to identify small molecule agonists of the thyroid stimulating hormone receptor (TSHR) signaling pathway (AID 1224843; calls by dose curve; further: nearly all actives have a fitted effect of over 45% in size; further: potency means the concentration at half of the fitted maximal effect)
How it was run: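 Steps: seed 800 TSHR-HEK293 cells per well; add test compound and hold 30 min at ambient temperature; dispense cAMP-d2 then anti-cAMP cryptate; incubate 1 h at ambient; measure fluorescence intensity.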

[9] = qHTS assay to identify small molecule agonists of the constitutive androstane receptor (CAR) signaling pathway - cell viability counter screen (AID 1224836); further: nearly all actives have a fitted effect of over 45% in size; further: potency means the concentration at half of the fitted maximal effect; on viability change, negative = cytotoxic: series mostly up to about 92 µM
How it was run: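 HepG2 cells stably carrying hCAR and a CYP2B6-2.2kb reporter; 15-concentration compounds plus PK11195 (final 0.75 uM), 23 hr at 37 C/5% CO2. Viability read by CellTiter-Fluor fluorescence.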

[10] = target: Nuclear receptor subfamily 1 group I member 3 (Homo sapiens) (UniProt Q14994); assay: qHTS assay to identify small molecule antagonists of the constitutive androstane receptor (CAR) signaling pathway (AID 1224838);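 further: HepG2 cells stably expressing hCAR with CYP2B6 luciferase reporter stimulated by CITCO; nearly all actives have a fitted effect of over 40% in size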
How it was run: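 Cell line: HepG2 double-stable for hCAR and CYP2B6-2.2kb reporter. Agonist: CITCO, 50 nM final. Compounds: 15 concentrations, 24 h, 37 C. Detection: ONE-Glo luminescence.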

[11] = target: Nuclear receptor subfamily 1 group I member 3 (Homo sapiens) (UniProt Q14994); assay: qHTS assay to identify small molecule agonists of the constitutive androstane receptor (CAR) signaling pathway (AID 1224839); further: nearly all actives have a fitted effect of over 15% in size; further: potency means the concentration at half of the fitted maximal effect;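 on activation: HepG2 cells stably carrying human CAR and a CYP2B6 luciferase reporter; series mostly up to about 92 µM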
How it was run: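 HepG2 cells stably co-transfected with hCAR and a CYP2B6-2.2kb luciferase reporter; compounds at 15 concentrations with 0.75 uM PK11195 present. After 24 hr at 37 C, luciferase read by ONE-Glo luminescence.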

[12] = qHTS assay to identify small molecule agonists of the hypoxia (HIF-1) signaling pathway - cell viability counter screen (AID 1224844; calls by dose curve; further: nearly all actives have a fitted effect of over 50% in size; further: potency means the concentration at half of the fitted maximal effect)
How it was run: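 Cells (HRE-bla ME-180, 2,000 per well) sat 5 hrs at 37C, got compound for 17 hrs, were read for CCF4-AM FRET, and were finally lysed with CellTiter-Glo for a 30 min room-temperature luminescence read.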

[13] = qHTS assay to identify small molecule antagonists of the estrogen related receptor signaling pathway with the pleiotropic PPARgamma coactivator (PGC) from Tox21 10K library (AID 1224841; call rule not given here; further: series mostly up to about 92 µM; actives are mostly falling curves and most rising ones were filed inactive; nearly all actives have a fitted effect of over 50% in size)
How it was run: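 qHTS antagonist format: PGC/ERR cells, 2k/well, compound in DMSO by pin transfer after 6 h attachment, 18 h treatment at 37 C, One-Glo luminescence read at 30 min.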

[14] = qHTS assay to identify small molecule agonists of H2AX (AID 1224845; active means well fitted activation curve with a large enough effect in the signal ratio in the repeat runs, not every such curve was filed as active; the % refers to the signal ratio; further: potency means the concentration at half of the fitted maximal effect)
How it was run: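 Wild-type CHO-K1 cells, plated overnight, exposed 3hr at 37C to 15 concentrations (0.76% DMSO final). Lysed, then HTRF anti-pH2AX (S139) cryptate and anti-H2AX-d2 antibodies, 24 hr room temperature; 665/620 nm emission read.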

[15] = qHTS assay to identify small molecule antagonists of the estrogen related receptor (ERR) signaling pathway - cell viability counter screen (AID 1224818); further: series mostly up to about 46 µM
How it was run: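 After a 6 h pre-incubation, ERR cells were dosed by pin tool with compounds, positive/negative controls or DMSO alone. Following 17.5 h at 37 C and 30 min with CellTiter-Fluor, fluorescence was recorded.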

[16] = qHTS assay to identify small molecule agonists of the estrogen related receptor (ERR) signaling pathway (AID 1224820)
How it was run: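 ERR reporter cells (NTP line) plated 2,000/well, incubated 6 h at 37 C/5% CO2, then pinned with compounds in DMSO and held 18 h at 37 C. One-Glo added; luminescence read after 30 min at room temperature.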

[17] = tested on: estrogen-related receptor alpha (ERRalpha) with PGC-1alpha coactivator, human; assay: qHTS assay to identify small molecule antagonists of the estrogen related receptor signaling pathway with the pleiotropic PPARgamma coactivator (PGC) (AID 1224821; calls by dose curve;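 further: series mostly up to about 46 µM; lower luminescence signal means antagonism of PGC/ERR signalling; nearly all actives have a fitted effect of over 50% in size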)
How it was run: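 Cells engineered for PGC/ERR signalling (line from NTP) were plated 6 h at 37 C/5% CO2, then exposed to DMSO-dissolved compound for 18 h at 37 C. Luciferase activity was read by One-Glo luminescence after 30 min at room temperature.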

[18] = qHTS assay to identify small molecule agonists of the estrogen related receptor signaling pathway with the pleiotropic PPARgamma coactivator (PGC) (AID 1224823)
How it was run: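 PGC/ERR reporter cells were seeded, rested 6 h at 37 C/5% CO2, then exposed to compounds in DMSO by pin transfer for 18 h at 37 C. Luciferase activity was read as luminescence after One-Glo reagent and 30 min at room temperature.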

[19] = qHTS assay to identify small molecule antagonists of the estrogen related receptor (ERR) signaling pathway (AID 1224819; further: nearly all actives have a fitted effect of over 50% in size; further: potency means the concentration at half of the fitted maximal effect;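 on activity change, negative = inhibition: luminescence from an ERR-driven luciferase reporter measured with One-Glo reagent; series mostly up to about 46 µM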)
How it was run: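 Luminescence readout (One-Glo, 30 min, RT) of ERR cell line after 18 h compound exposure at 37 C; cells seeded 2,000/well, pre-incubated 6 h, compounds pinned from DMSO stocks.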

[20] = qHTS assay to identify small molecule antagonists of the estrogen related receptor signaling pathway with the pleiotropic PPARgamma coactivator (PGC) cell viability counter screen (AID 1224822; further: potency means the concentration at half of the fitted maximal effect; on viability change, negative = cytotoxic: series mostly up to about 46 µM)
How it was run: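 PGC/ERR cells were plated at 2,000 per well and allowed 6 h to settle before compound addition. Following 17.5 h at 37 C, CellTiter-Fluor reagent was added and fluorescence was read 30 min later.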
On the % scale 0 is the no-effect control and ±100 the full control effect.

Nuclear receptor subfamily 1 group I member 3 (Homo sapiens), sequence (Q14994 whole entry, looked up): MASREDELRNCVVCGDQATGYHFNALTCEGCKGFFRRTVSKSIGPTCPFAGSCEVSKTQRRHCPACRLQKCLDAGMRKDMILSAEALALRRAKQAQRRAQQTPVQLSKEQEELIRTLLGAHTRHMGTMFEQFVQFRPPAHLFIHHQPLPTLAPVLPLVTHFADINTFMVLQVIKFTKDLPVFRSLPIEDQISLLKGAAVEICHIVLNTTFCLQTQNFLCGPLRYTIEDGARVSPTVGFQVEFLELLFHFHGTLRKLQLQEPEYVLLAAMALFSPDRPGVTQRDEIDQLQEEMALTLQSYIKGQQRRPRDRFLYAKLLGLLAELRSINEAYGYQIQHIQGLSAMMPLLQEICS
Thyrotropin receptor (Homo sapiens), sequence (P16473 whole entry, looked up): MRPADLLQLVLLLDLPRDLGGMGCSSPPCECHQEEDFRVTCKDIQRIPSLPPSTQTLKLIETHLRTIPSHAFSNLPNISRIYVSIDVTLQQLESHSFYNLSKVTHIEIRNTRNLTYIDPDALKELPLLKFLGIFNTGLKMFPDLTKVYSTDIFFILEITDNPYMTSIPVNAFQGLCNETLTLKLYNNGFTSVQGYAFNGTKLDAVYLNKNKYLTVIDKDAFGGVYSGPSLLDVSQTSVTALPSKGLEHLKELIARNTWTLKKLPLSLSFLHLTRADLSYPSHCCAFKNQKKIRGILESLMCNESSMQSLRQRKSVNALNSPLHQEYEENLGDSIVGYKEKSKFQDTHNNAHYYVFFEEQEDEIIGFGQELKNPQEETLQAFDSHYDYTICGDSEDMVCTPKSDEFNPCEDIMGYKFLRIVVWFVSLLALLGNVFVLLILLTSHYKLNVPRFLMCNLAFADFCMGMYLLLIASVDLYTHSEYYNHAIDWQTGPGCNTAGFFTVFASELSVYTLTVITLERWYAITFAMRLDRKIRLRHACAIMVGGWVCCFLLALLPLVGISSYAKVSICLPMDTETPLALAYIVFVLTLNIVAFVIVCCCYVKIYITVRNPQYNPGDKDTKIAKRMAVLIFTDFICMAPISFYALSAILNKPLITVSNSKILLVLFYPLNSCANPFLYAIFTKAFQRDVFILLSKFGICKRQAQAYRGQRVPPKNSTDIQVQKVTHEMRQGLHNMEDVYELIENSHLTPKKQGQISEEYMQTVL
Luciferin 4-monooxygenase (Photinus pyralis), sequence (P08659 whole entry, looked up): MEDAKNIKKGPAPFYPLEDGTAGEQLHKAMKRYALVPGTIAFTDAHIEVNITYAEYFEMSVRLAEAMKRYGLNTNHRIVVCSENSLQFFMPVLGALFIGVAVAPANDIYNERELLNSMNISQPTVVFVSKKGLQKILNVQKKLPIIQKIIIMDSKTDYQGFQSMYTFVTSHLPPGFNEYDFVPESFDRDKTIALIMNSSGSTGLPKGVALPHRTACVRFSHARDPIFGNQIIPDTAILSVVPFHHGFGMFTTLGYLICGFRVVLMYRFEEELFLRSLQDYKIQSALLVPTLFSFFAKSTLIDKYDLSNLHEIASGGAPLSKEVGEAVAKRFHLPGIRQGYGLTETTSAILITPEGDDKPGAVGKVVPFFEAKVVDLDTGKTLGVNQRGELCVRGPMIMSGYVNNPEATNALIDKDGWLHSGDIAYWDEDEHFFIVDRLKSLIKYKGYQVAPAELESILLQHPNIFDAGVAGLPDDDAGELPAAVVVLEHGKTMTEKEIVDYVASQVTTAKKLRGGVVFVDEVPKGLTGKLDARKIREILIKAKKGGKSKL

CCC(C)c1cc([N+](=O)[O-])cc([N+](=O)[O-])c1OC(=O)OC(C)C (configuration not stated)
inactive: Potency [2] | Potency [4] | Potency [7] | Potency [8]
active: Potency [1] 34.4 µM | Potency [3] 24.3 µM | Potency [5] 61.1 µM | Potency [6] 43.3 µM

COc1cc(C(C)C)c2c(c1)S(=O)(=O)N(COc1cc(=O)n3cccc(OCCN4CCCCC4)c3n1)C2=O
inactive: activity, negative = inhibition [1] 1.67% [at 19 µM] | Potency [2] | activity change, negative = inhibition [4] -3.11% [at 23.6 µM] | viability change, negative = cytotoxic [9] -20.4% [at 19 µM] | activity, negative = inhibition [10] -19.4% [at 19 µM] | activation [11] -2.29% [at 19 µM] | viability change, negative = cytotoxic [6] -15.4% [at 19 µM] | activation [8] -0.216% [at 19 µM] | activity change, negative = cytotoxicity [12] -17% [at 15.8 µM]

C/C=C/C=N/NC(=O)c1ccncc1
inactive: Potency [1] | Potency [2] | Potency [3] | Potency [4] | Potency [9] | Potency [5] | Potency [11] | Potency [6] | Potency [8]

CC1(C)C(=O)N(Br)C(=O)N1Br
inactive: Potency [1] | Potency [2] | Potency [3] | Potency [9] | Potency [5] | Potency [10] | Potency [11] | Potency [6] | Potency [13] | Potency [7] | Potency [8] | Potency [12] | Potency [14]

O=C(c1ccccc1)c1cc(Cl)ccc1O
inactive: Potency [1] | Potency [2] | Potency [3] | Potency [4] | Potency [9] | Potency [10] | Potency [6] | Potency [13] | Potency [7] | Potency [12]

CN1CCN(C2Cc3ccccc3Sc3ccc(Cl)cc32)CC1 (configuration not stated)
inactive: Potency [15] | outcome [16] | outcome [17] | outcome [18] | Potency [4] | Potency [9] | Potency [5] | Potency [10] | Potency [11] | Potency [6] | Potency [13] | Potency [7] | Potency [8]
active: Potency [1] 29.8 µM | Potency [12] 23.9 µM

CCCCCCOc1ccc(O)cc1
active: Potency [2] 0.611 µM | Potency [3] 27.3 µM | Potency [4] 35.6 µM | Potency [11] 27.3 µM | Potency [7] 13.7 µM | Potency [12] 54.9 µM | Potency [14] 11.3 µM
inactive: Potency [1] | Potency [10] | Potency [6] | Potency [8]

Oc1ccc(-c2ccc(O)cc2)cc1
active: Potency [4] 40.2 µM | Potency [11] 17.3 µM | Potency [12] 49.3 µM
inactive: Potency [1] | Potency [2] | Potency [9] | Potency [10] | Potency [6] | Potency [13] | Potency [7] | Potency [8]

CCCCCCCOC(=O)c1ccc(O)cc1
inactive: Potency [1] | Potency [9] | Potency [5] | Potency [10] | Potency [6] | Potency [14]
active: Potency [2] 34.4 µM | Potency [4] 71 µM | Potency [12] 55 µM

CCN1CCN(c2cc(-c3ccc(F)cc3)c3c(n2)CCCCCC3)CC1
inactive: activity, negative = inhibition [1] 9.21% [at 19 µM] | Potency [2] | viability change, negative = cytotoxic [3] 0.165% [at 19 µM] | activity change, negative = inhibition [4] -0.963% [at 23.6 µM] | viability change, negative = cytotoxic [9] 4.47% [at 19 µM] | activity, negative = inhibition [10] 16.5% [at 19 µM] | activation [11] -1.24% [at 19 µM] | viability change, negative = cytotoxic [6] 18% [at 19 µM] | activation [7] -0.232% [at 19 µM] | activation [8] -12.2% [at 19 µM] | activity change, negative = cytotoxicity [12] 0.919% [at 15.8 µM] | activation (H2AX phosphorylation) [14] 3.44% [at 31.6 µM]

CCCCCCCCCCCCCCCC
inactive: Potency [1] | Potency [2] | Potency [3] | Potency [4] | Potency [9] | Potency [5] | Potency [6] | Potency [7] | Potency [8]

CN(C)c1ccc(N=Nc2ccccc2C(=O)O)cc1
inactive: Potency [1] | Potency [10]
active: Potency [2] 1.09 µM | Potency [3] 48.6 µM | Potency [4] 3.17 µM | Potency [11] 10.9 µM | Potency [6] 27.3 µM

CCCCCCCCCCCCCOP(=O)(O)O
inactive: Potency [1] | Potency [2] | Potency [3] | Potency [9] | Potency [5] | Potency [10] | Potency [11] | Potency [6] | Potency [7] | Potency [12] | Potency [14]

CC1=C(/C=C/C(C)=C/C=C/C(C)=C\C=O)C(C)(C)CCC1
active: Potency [2] 1.63 µM | Potency [3] 51.6 µM | Potency [11] 23 µM | Potency [8] 10.3 µM
inactive: Potency [1] | Potency [4] | Potency [9] | Potency [10]

O=C1c2c(O)ccc(O)c2C(=O)c2c(NCCNCCO)ccc(NCCNCCO)c21
active: Potency [1] 0.119 µM | Potency [19] 1.44 µM | Potency [3] 3.35 µM | Potency [9] 3.76 µM | Potency [5] 4.22 µM
inactive: Potency [15] | outcome [16] | outcome [18]

CCCCCCCC/C=C\CCCCCCCC(=O)NCc1ccc(O)c(OC)c1
inactive: Potency [1] | Potency [15] | Potency [19] | outcome [16] | Potency [20] | outcome [18] | Potency [3] | Potency [4] | Potency [9] | Potency [5] | Potency [10] | Potency [6] | Potency [7] | Potency [12] | Potency [14]

COc1ccc(-n2nc(CCC(=O)N(C)O)cc2-c2ccc(Cl)cc2)cc1
inactive: Potency [1] | Potency [2] | Potency [4] | Potency [5] | Potency [10] | Potency [8]
active: Potency [3] 26.6 µM | Potency [12] 19 µM

Clc1ccc(C(c2ccccc2Cl)C(Cl)Cl)cc1 (configuration not stated)
inactive: Potency [15]

O=C1NCN(c2ccccc2)C12CCN(CCCC(c1ccc(F)cc1)c1ccc(F)cc1)CC2
active: Potency [19] 23.7 µM | Potency [20] 22.8 µM
inactive: outcome [16] | outcome [17] | outcome [18]

CSc1ccc2c(c1)N(CCC1CCCCN1C)c1ccccc1S2 (configuration not stated)
inactive: outcome [16]

CC(C)c1cccc(C(C)C)c1N1C(=O)c2ccc(O)cc2C1=O
inactive: Potency [20]

C/C=C/CO
inactive: Potency [1] | Potency [3] | Potency [4] | Potency [9] | Potency [5] | Potency [10] | Potency [11] | Potency [6] | Potency [8] | Potency [12] | Potency [14]
